# Records with an inconclusive call do not appear. Unmarked numbers belong to inactive results. Active and inactive are the calls of the source. The call rests on the fitted dose curve; in most records, active means well fitted inhibition curve with a large enough effect; inconclusive means small, poorly fitted or top-dose-only effect; inactive means flat fitted curve, though single readings scatter.
# System: CRL-7250
# Test: Cytotoxic Profiling of Annotated Libraries Using Quantitative High-Throughput Screening (AID 1296008); further: nearly all actives have a fitted effect of over 60% in size
# Details: Five cell lines viability, CellTiter-Glo ATP luminescence, 48-72 h; max response: active compounds read low
# Procedure, shortened: (§1)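 Cytotoxicity was measured as CellTiter-Glo ATP luminescence, read after 10 min at room temperature. Compound treatment of the cells lasted 48 or 72 hr at 37 degrees Celsius in a qHTS format.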
# On the % scale 0 is the no-effect control and ±100 the full control effect; potency means the concentration at half of the fitted maximal effect.
Compound,max response,Potency,outcome
COC1CC(OC2CCC3(C)C(=CCC4C3C(OC(C)=O)C(OC(=O)/C=C/c3ccccc3)C3(C)C(C(C)O)CCC43O)C2)OC(C)C1OC1CC(OC)C(OC2OC(C)C(OC3OC(CO)C(O)C(O)C3O)C(OC)C2O)C(C)O1 (stereo not given),2.68%,,
CC1COC2(OC3CC4C5CC(O[C@@H]6O[C@H](C)[C@@H](O[C@@H]7O[C@@H](C)[C@H](O)[C@@H](O)[C@H]7O)[C@H](O)[C@H]6O)C6CC(O)CCC6(C)C5CCC4(C)C3C2C)C(O)C1 (stereo not given in full),-20%,,
CC[C@]1(O)CC2CN(CCc3c([nH]c4ccccc34)[C@@](C(=O)OC)(c3cc4c(cc3OC)N(C)[C@H]3[C@@](O)(C(=O)OC)[C@H](OC(C)=O)[C@]5(CC)C=CCN6CC[C@]43[C@@H]65)C2)C1 (stereo not given in full),,0.259 µM (active),
CC1(C)CCCC2(C)C1C(O)C=C(CO)C2(O)CO (stereo not given),,,inactive
O=C1NC(Cc2ccccc2)C(=O)N2CCCC12 (stereo not given),,,inactive

# System: HEK293
# Test: as above
# Details: Five cell lines viability, CellTiter-Glo ATP luminescence, 48-72 h; max response: active compounds read low
# Procedure, shortened: as §1
Compound,max response,Potency,outcome
COC(=O)c1c(C)cc(OC(=O)c2c(C)cc(OC)cc2OC)cc1O[C@@H]1O[C@H](CO)[C@@H](O)[C@H](O)[C@H]1O,-0.971%,,
COc1ccc(-c2ccc3c(N4CCOCC4)nc(N4CC(C)OC(C)C4)nc3n2)cc1CO (stereo not given),,1.16 µM (active),
COc1ncc(Nc2ncc([C@H](C)N3CCN(S(C)(=O)=O)CC3)cc2-c2nc(C)nc(N)n2)cc1F,,0.517 µM (active),
C[C@]12C=C[C@@]3(CCC4[C@](C)(CO)CCC[C@@]4(C)C3CC1)C2 (stereo not given in full),-17.4%,,
Cn1cc(S(=O)(=O)c2ccc(Cl)cc2)c2cccc(N3CCNCC3)c21,,6.51 µM (active),
CC1OC(OC2C(C)OC(OC3C(O)C(CO)OC(O[C@H]4CC[C@@]5(C)C(CC[C@]6(C)C5CC=C5C7[C@@H](C)[C@H](C)CC[C@]7(C(=O)O)CC[C@]56C(=O)O)C4(C)C)C3O)C(O)C2O)C(O)C(O)C1O (stereo not given in full),-6.08%,,
c1ccc(N2CCN(CCc3nn[nH]n3)CC2)cc1,-5.85%,,
O=C1OCC(c2ccccc2)=C1Cc1ccccc1,0.652%,,
CC(O)c1cc(C(=O)N[C@@H](C)Cn2ccc(-c3ccc(C#N)c(Cl)c3)n2)n[nH]1 (stereo not given in full),,18.4 µM (active),
COc1c2c(c(CO)c3c1C(=O)OC3)OC1(C)CCC3(O)C(C)(C)OC(=O)CCC3(C)C1C2 (stereo not given),,,inactive
CC1CCN(C(=O)CC#N)CC1N(C)c1ncnc2[nH]ccc12 (stereo not given),,,inactive
C=C(C)C1CCC(C)C12CC(O)C1(C)OC1C2OC(=O)C(N)CCC(=O)O (stereo not given),-1.87%,,
CC(=O)N[C@H]1[C@H](O[C@H]2CC[C@@]3(C)C(CC[C@]4(C)C3CC=C3[C@@H]5CC(C)(C)CC[C@]5(C(=O)OC5OCC(O)C(O)C5O)CC[C@]34C)C2(C)C)O[C@H](COC2OC(C)C(O)C(OC3OC(C)C(O)C(O)C3O)C2O)[C@@H](O)[C@@H]1O (stereo not given in full),-2.57%,,
Cc1c(CN2CCN(C(=O)C(C)O)CC2)sc2c(N3CCOCC3)nc(-c3cnc(N)nc3)nc12 (stereo not given),,0.651 µM (active),
O=C(CO)[C@@H](O)[C@H](O[C@@H]1O[C@H](CO)[C@H](O)[C@H](O)[C@H]1O)[C@H](O)CO,,,inactive
O=C(c1cn(Cc2cncn2Cc2ccc(Br)cc2)cc1-c1cccc2ccccc12)N1CCOCC1,,0.58 µM (active),
Oc1ccc(CNc2ccccc2F)c2cccnc12,,18.4 µM (active),
O=C(Nc1ccc(-c2ccncc2)cc1)N[C@H](CO)c1ccccc1,-14.1%,,
COC(=O)C[C@H]1C(C)(C)[C@H](OC(C)=O)C2CC3=C4CC(=O)O[C@@H](c5ccoc5)[C@]4(C)CCC3[C@@]1(C)C2=O (stereo not given in full),-19.9%,,
C[C@H]1CC[C@@]2(OC1)O[C@H]1CC3C4CC[C@H]5C[C@@H](O)[C@H](O)C[C@]5(C)C4=CC(=O)[C@]3(C)[C@H]1[C@@H]2C (stereo not given in full),-6.34%,,
C=C(F)c1sc(CNCCCNc2cc(=O)c3ccccc3[nH]2)c(C)c1Br,,6.51 µM (active),
C/C=C/c1ccc(O[C@@H]2O[C@H](CO)[C@@H](O)[C@H](O)[C@H]2O)c(OC)c1,,11.4 µM (active),
CS(=O)(=O)c1ccc([C@H](CC2CCCC2)C(=O)Nc2nccs2)cc1,-58%,,
Cc1cccc(C)c1-n1c(=O)c2cnc(Nc3ccc(N4CCN(C)CC4)cc3)nc2n2c3ccccc3nc12,,0.517 µM (active),
CC(C)c1nc(-c2ccc(NC(=O)Nc3cccc(C(F)(F)F)c3)c3ccccc23)c2c(N)nccn12,,6.51 µM (active),

# Reference: PubChem BioAssay (NCATS)
